High-throughput results: PubChem, National Center for Advancing Translational Sciences (NCATS)
PNC inhibitor: blocks assembly of the perinucleolar compartment. PC3M PTB-GFP, PNC prevalence imaging, 16 h; active compounds read low. activity change (PNC), negative = inhibition, % at 10 µM. actives 3.1% (n = 140,000);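 active = readout at or below -70, meaning at least 70% loss of cells showing the perinucleolar compartment, a nuclear body marking cancer cells; inconclusive = readout between -30 and a set limit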;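 note: plate controls were DMSO wells for no effect and camptothecin positive control wells for full effect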
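Read-out is percentage of cells bearing a perinucleolar compartment, from automated 20x imaging of fixed, Hoechst-stained PC3M PTB-GFP cells. Cells were seeded 4 h, then exposed 16 h to compound (23 nl of library stock) in duplicate plates.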
ALDH1A1 block: blocks purified human ALDH1A1 activity; P00352; AID 1030; actives 7.3% (n = 220,000); Potency, µM (series often up to 75.3 µM), for inactives: top-dose activity, negative = inhibition, usual class: inhibitors; Purified ALDH1A1, NADH fluorescence, propionaldehyde substrate;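 note: potency is the fitted concentration of half-maximal effect; plate controls were no enzyme wells and a reference inhibitor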
Target sequence (P00352 whole entry, looked up): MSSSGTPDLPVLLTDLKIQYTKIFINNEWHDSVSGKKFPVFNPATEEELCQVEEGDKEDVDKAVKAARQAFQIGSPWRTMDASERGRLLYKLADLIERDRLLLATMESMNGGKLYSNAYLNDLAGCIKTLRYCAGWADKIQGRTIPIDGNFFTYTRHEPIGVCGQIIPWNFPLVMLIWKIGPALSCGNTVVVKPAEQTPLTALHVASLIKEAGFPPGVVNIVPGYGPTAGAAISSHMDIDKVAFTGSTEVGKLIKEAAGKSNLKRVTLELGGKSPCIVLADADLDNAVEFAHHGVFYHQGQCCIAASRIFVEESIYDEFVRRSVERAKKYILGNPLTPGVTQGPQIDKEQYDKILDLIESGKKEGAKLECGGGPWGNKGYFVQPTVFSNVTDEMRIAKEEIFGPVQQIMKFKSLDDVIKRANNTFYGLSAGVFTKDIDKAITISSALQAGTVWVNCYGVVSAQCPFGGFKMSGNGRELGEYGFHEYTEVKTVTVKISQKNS
HPGD inh: blocks human HPGD enzyme activity; AID 894; P15428; Potency, µM, for the others: at the highest dose activity change, negative = inhibition, usual class: inhibitors; actives 4.3% (n = 150,000); purified HPGD, NADH fluorescence kinetic, PGE2 substrate; note: potency is the fitted concentration of half-maximal effect
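20 nM HPGD preincubated 15 min at room temperature with compound in 50 mM Tris-HCl pH 8, 0.01% Tween 20. Started with 1 mM NAD+ and 30 uM prostaglandin E2; NADH fluorescence (360/450 nm) read 5 times over 30-s intervals, last minus first.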
Starred values were filed as active, the others as inactive; u = inconclusive; x = not tested or not shown; [ ] = dose if it differs, or a comment. Compounds with a hit are over-represented: about 11% of the library has one in this group of screens. Unless noted, calls come from the whole dose curve; as a rule, active = well fitted inhibition curve with a large enough effect (not every such curve was filed as active); inconclusive = small, poorly fitted or top-dose-only effect, or another doubt; inactive = no such curve, though single readings can be large or run the other way. Unless noted, % is set by controls: 0 for no effect and ±100 for the full control effect.

SMILES | PNC inhibitor | ALDH1A1 block | HPGD inh
CC1CC(C)CN(CCCNC(=O)c2ccc3c(c2)NC(=O)C(N2CCCCC2)S3)C1 (stereo unspecified) | -17 | -12% | -12%
O=C1Nc2ccccc2Oc2cc([N+](=O)[O-])cc(Oc3ccccc3)c21 | 14 | 0% | -11%
O=C(c1ccco1)N1CCC2(CCN(Cc3ccncc3)CC2)CC1 | x | u | -8%
CCOC(=O)c1ccc2c(c1)nc(SCC(=O)N1CCCCC1)n2CC | -11 | u | 5µM*
Nc1ccc(C(=O)n2c3ccccc3c3ccccc32)cc1 | u | 11µM* | 32µM*
Cn1nnc2cc(C(=O)NC3CCCCC3)ccc21 | 1 | 4% | -13%
S=C(Nc1ccccc1)Nc1ccccc1C#Cc1ccccc1 | x | 18µM* | u
COC(=O)c1cccc(NC(=O)CCNC(=O)c2ccc([N+](=O)[O-])cc2)c1 | u | 13% | -2%
COc1ccc2c(C)c(C(=O)O)oc2c1 | u | u | -29%
O=C1c2oc3ccccc3c(=O)c2C(c2cccnc2)N1Cc1ccco1 (stereo unspecified) | -6 | 14µM* | -1%
O=C(C1=NN[C@@H]2C(=O)N(c3cccc(F)c3)C(=O)[C@H]12)c1cnccn1 | x | 6.3µM* | x
COc1ccc(C(=O)N2CCCCC2)cc1S(=O)(=O)Nc1ccccc1 | -29 | u | -10%
COc1cccc(-c2cncnc2NCc2cccnc2)c1 | x | 16% | x
O=C(Cc1ccc(Cl)cc1)c1c[nH]c(C(=O)NCCCn2ccnc2)c1 | x | -12% | x
CC1CC(C)CN(S(=O)(=O)c2ccccc2[N+](=O)[O-])C1 (stereo unspecified) | 6 | u | -5%
Cc1cccc2cc(CNC3CCCC3)c(Cl)nc12 | x | 2% | x
S=C(NCc1ccccc1)NNc1nc2ccccc2[nH]1 | x | 1.3µM* | x
CC(=O)c1ccc(NC(=S)NC(C)c2ccc(Cl)cc2Cl)cc1 (stereo unspecified) | x | -11% | x
Cn1c(O)c(C=Nc2ccc(Br)cc2)sc1=O | x | 7% | x
O=C(CCNC(=O)c1ccccc1Cl)Nc1nc(-c2ccccc2Cl)cs1 | 28 | u | -13%
O=[N+]([O-])c1ccc(C(=S)N2CCN(c3ccc(F)cc3)CC2)cc1 | x | 10µM* | x
CC(C)Sc1nnc(NC(=O)CCc2ccccc2)s1 | x | -1% | x
Cc1ccccc1CSc1ccc(-c2ccc3c(c2)OCO3)nn1 | u | u | -25%
O=C(NC1CCCCC1)NC1CC2CCC(C1)N2Cc1nnnn1Cc1ccc2c(c1)OCO2 (stereo unspecified) | -9 | -1% | -15%
O=C(O)c1cccc(Cn2c(Cl)c(/C=N/NC(=O)c3cc4ccccc4cc3O)sc2=O)c1 | x | 10µM* | x
SMILES | PNC inhibitor | ALDH1A1 block | HPGD inh
O=C(CCl)NCc1c(Cl)cccc1-n1cccc1 | u | 28µM* | -5%
O=c1c(Cl)c(Cl)cnn1Cc1ccccc1Cl | u | 7% | -14%
Cc1ccc(NS(=O)(=O)c2cccc([N+](=O)[O-])c2)nc1 | x | 11µM* | x
O=C(CSc1nnc(Cc2ccccc2)o1)Nc1ccc(Br)cn1 | -17 | 11% | -2%
O=C(Nc1ccccc1)C1=C(N2CCOCC2)/C(=C/c2cccnc2)CC1 | 37 | -12% | -14%
N#CCSc1nnc(-c2ccccc2O)n1CCc1ccccc1 | u | 6% | -7%
COC(=O)[C@@H]1CCCN1C(=O)CCc1nnc(CCc2c[nH]c3ccccc23)o1 | x | -4% | x
COc1ccc(Cn2c(-c3ccc(Br)cc3)c[n+]3ccccc23)cc1 | 12 | 2% | -2%
CC(C)(C)S(=O)(=O)c1c(C(=O)O)cccc1C(=O)O | 6 | 7% | -15%
O=C(CNC(=O)OCc1ccccc1)NCC(=O)N1CCCC1C(=O)OCc1ccccc1 (stereo unspecified) | 21 | 16% | -11%
Cc1cccc(NC(=S)NCc2ccc3c(c2)cc(C)n3C)c1C | x | -3% | x
O=C(NCC1CCCO1)c1csc2c1CCCC2 (stereo unspecified) | -14 | -11% | 20µM*
O=C(Oc1ccccc1)N1CCC2(CCCN(c3ccc(-c4ccccc4)cc3)C2)CC1 | x | u | -8%
CCCNC(=O)[C@H]1O[C@@H]1C(=O)N[C@H](C(=O)N1CCC[C@H]1C(=O)OC)[C@@H](C)CC | x | 8% | x
Cc1csc(=Nc2ccc(S(=O)(=O)N3CCOCC3)cc2)n1Cc1ccco1 | 17 | u | -19%
Nc1nc2c(c(=O)[nH]1)C(c1cccc3ccccc13)C1=C(N2)c2ccccc2C1=O (stereo unspecified) | x | 3.2µM* | x
O=C(COC(=O)c1cncc(Br)c1)NCCC1=CCCCC1 | u | u | -4%
Nc1nc(CSCc2ccccc2)nc(N2CCOCC2)n1 | -107* | u | -11%
CC1CC(C)CN(c2nc(NCc3ccco3)nc(N)c2[N+](=O)[O-])C1 (stereo unspecified) | 123 | 9% | -12%
COc1cccc(NC(=O)c2ccccc2-c2nc(-c3cccc(C)c3)no2)c1 | -139* | u | -11%
Cc1nc2ccc(NC(=O)Cc3ccc4c(c3)OCCO4)cc2s1 | -12 | 14% | -11%
OC(Cn1cccn1)c1ccccc1 (stereo unspecified) | u | 9% | -9%
NS(=O)(=O)c1ccc(CCNC(=O)COC(=O)CN2C(=O)C3CCCCC3C2=O)cc1 (stereo unspecified) | x | -8% | x
Cc1noc(C)c1S(=O)(=O)N1CCC(C(=O)NC2CCCc3ccccc32)CC1 (stereo unspecified) | 12 | 2% | -3%
Cc1csc(NC(=O)c2nc3nc(C)cc(C)n3n2)n1 | -95* | -4% | -16%
SMILES | PNC inhibitor | ALDH1A1 block | HPGD inh
O=c1c(-c2ccc(O)cc2)coc2cc(O)cc(O)c12 | x | -8% | 25µM*
COc1ccc(C2C(C(=O)Nc3ccc4c(c3)OCCO4)c3ccccc3C(=O)N2C)cc1 (stereo unspecified) | 29 | u | -11%
CC1CC(=O)C2=C(C1)Nc1ccccc1SC2c1ccc(F)cc1 (stereo unspecified) | -85* | 6% | -7%
CC(NC(=O)COC(=O)c1cc(NS(=O)(=O)c2ccc(Cl)c([N+](=O)[O-])c2)ccc1O)C1CC2CCC1C2 (stereo unspecified) | 6 | -7% | -23%
O=C(N=Nc1c(O)[nH]c2ccccc12)c1ccco1 | x | -13% | x
Oc1c(Cl)cc(Cl)cc1C1=NNC(c2ccc(Cl)cc2)C1 (stereo unspecified) | x | 6.3µM* | x
COc1ccc(-c2nc(-c3ccccc3)c(-c3cc([N+](=O)[O-])ccc3C)[nH]2)cc1O | u | -12% | -10%
Cc1cccc2cc(CN(Cc3nnnn3C3CCCCC3)C3CCCC3)c3nnnn3c12 | -15 | 3.2µM* | -2%
O=C(C1CCCO1)N1CCN(C(=S)Nc2ccccc2Cl)CC1 (stereo unspecified) | 30 | u | -8%
COc1cccc(NC(=O)C2CCC(CNS(=O)(=O)c3cccs3)CC2)c1 (stereo unspecified) | x | 13µM* | x
COC(=O)c1cn(CCOc2ccc(C)cc2)c2ccccc12 | -82* | 3% | -20%
O=C(COC(=O)C1CC(O)CN1S(=O)(=O)c1ccc(Cl)cc1)c1ccccc1Cl (stereo unspecified) | -22 | 18µM* | -2%
CCCOc1ccc(CC(=O)NNC(=S)Nc2ccccc2)cc1Br | 0 | 18µM* | u
O=C(NC1CC1)C1C2C3C4CC5C3C5C4C12 (stereo unspecified) | 9 | 4% | -11%
